# Test results published in PubChem BioAssay (EPA / NIEHS).
# Calls of active or inactive are those of the source. Rule for the calls: active = hit-call score of the fitted dose curve at least 0.9, where 1 is the maximum; inactive = score below 0.9.
# Tests used:
# [1] = read-out: Thrombomodulin, THBD (gene 7056); assay: BSK_CASM3C_Thrombomodulin: BioMAP Diversity Plus: CASM3C Assay for Thrombomodulin Biomarker Activity (AID 2283051); settings: primary human coronary artery smooth muscle cells; actives raise or lower the signal;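 note: thrombomodulin protein level measured by ELISA 24 h after dosing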
# [2] = read-out: Tissue Factor, F3 (gene 2152); assay: BSK_CASM3C_TissueFactor: BioMAP Diversity Plus: CASM3C Assay for Tissue Factor Biomarker Activity (AID 2283052); settings: primary human coronary artery smooth muscle cells; actives raise or lower the signal;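 note: cell surface tissue factor protein level read by ELISA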
# [3] = read-out: Interferon-gamma inducible Protein 10 (IP10), CXCL10 (gene 3627); assay: BSK_hDFCGF_IP10: BioMAP Diversity Plus: hDFCGF Assay for Interferon-gamma inducible Protein 10 (IP10) Biomarker Activity (AID 2283053); settings: primary human foreskin fibroblasts; actives raise or lower the signal
# Method in brief: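 Cells: human dermal foreskin fibroblasts. Exposure: 24 h post-dosing. Detection: IP-10 ELISA, with values expressed against DMSO controls and fitted in both directions.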
# [4] = read-out: Urokinase-type plasminogen activator receptor (uPAR), PLAUR (gene 5329); assay: BSK_CASM3C_uPAR: BioMAP Diversity Plus: CASM3C Assay for Urokinase-type plasminogen activator receptor (uPAR) Biomarker Activity (AID 2283054); settings: primary human coronary artery smooth muscle cells; actives raise or lower the signal;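 note: cell-surface uPAR protein level quantified by ELISA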
# [5] = read-out: Vascular cell adhesion molecule 1 (VCAM1), VCAM1 (gene 7412); assay: BSK_CASM3C_VCAM1: BioMAP Diversity Plus: CASM3C Assay for Vascular cell adhesion molecule 1 (VCAM1) Biomarker Activity (AID 2283055); settings: primary human coronary artery smooth muscle cells; actives raise or lower the signal;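 note: VCAM-1 protein level quantified by ELISA on the cells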
# [6] = read-out: Collagen III, COL3A1 (gene 1281); assay: BSK_hDFCGF_CollagenIII: BioMAP Diversity Plus: hDFCGF Assay for Collagen III Biomarker Activity (AID 2283056); settings: primary human foreskin fibroblasts; actives raise or lower the signal
# Method in brief: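 ELISA read-out of collagen III from human skin fibroblast cultures sampled 24 h post-dosing. Values were derived by bidirectional fitting relative to the DMSO vehicle control.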
# [7] = read-out: Epidermal growth factor receptor (EGFR), EGFR (gene 1956); assay: BSK_hDFCGF_EGFR: BioMAP Diversity Plus: hDFCGF Assay for Epidermal growth factor receptor (EGFR) Biomarker Activity (AID 2283057); settings: primary human foreskin fibroblasts; actives raise or lower the signal
# Method in brief: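 Dosing human primary skin fibroblasts, then measuring surface EGFR by ELISA at 24 h, gives the endpoint; gains and losses relative to DMSO were fitted in both directions.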
# [8] = read-out: Interleukin-8 (IL8), CXCL8 (gene 3576); assay: BSK_hDFCGF_IL8: BioMAP Diversity Plus: hDFCGF Assay for Interleukin-8 (IL8) Biomarker Activity (AID 2283058); settings: primary human foreskin fibroblasts; actives raise or lower the signal
# Method in brief: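 Cells used are human skin primary fibroblasts. Chemical is added, cultures run 24 h, then IL-8 is quantified by ELISA, and gain or loss versus DMSO control is fitted in both directions.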
# [9] = BSK_hDFCGF_Proliferation: Cell Proliferation Assessment in the BioMAP Diversity Plus: hDFCGF Assay (AID 2283059); settings: primary human foreskin fibroblasts;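 note: curves fitted for both rise and fall of signal versus DMSO baseline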
# Method in brief: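 Sub-confluent human foreskin fibroblast cultures receive test chemical […]. Relative cell number is quantified by sulforhodamine B staining (0.1%, after 10% TCA fixation) at 560 nm, with bidirectional fitting referenced to DMSO.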
# [10] = read-out: Macrophage colony-stimulating factor (MCSF), CSF1 (gene 1435); assay: BSK_hDFCGF_MCSF: BioMAP Diversity Plus: hDFCGF Assay for Macrophage colony-stimulating factor (MCSF) Biomarker Activity (AID 2283060); settings: primary human foreskin fibroblasts; actives raise or lower the signal
# Method in brief: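 Primary human foreskin fibroblasts dosed with chemical; 24 h later, M-CSF quantified by ELISA; curves fitted in both directions vs DMSO negative control.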
# [11] = read-out: TIMP metallopeptidase inhibitor 1 (TIMP1), TIMP1 (gene 7076); assay: BSK_hDFCGF_TIMP1: BioMAP Diversity Plus: hDFCGF Assay for TIMP metallopeptidase inhibitor 1 (TIMP1) Biomarker Activity (AID 2283062); settings: primary human foreskin fibroblasts; actives raise or lower the signal
# Method in brief: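 Human skin fibroblasts (primary), hDFCGF system; compound exposure 24 h; TIMP-1 by ELISA; bidirectional fit vs DMSO negative control; overt cytotoxicity by SRB in parallel wells.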
# [12] = read-out: Monokine induced gamma interferon (MIG), CXCL9 (gene 4283); assay: BSK_hDFCGF_MIG: BioMAP Diversity Plus: hDFCGF Assay for Monokine induced gamma interferon (MIG) Biomarker Activity (AID 2283063); settings: primary human foreskin fibroblasts; actives raise or lower the signal
# Method in brief: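 Chemicals were added to primary human foreskin fibroblast cultures, which were sampled 24 h later. MIG levels were then quantified by ELISA and responses fitted in both directions relative to DMSO.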
# [13] = read-out: Matrix Metallopeptidase 1 (MMP1), MMP1 (gene 4312); assay: BSK_hDFCGF_MMP1: BioMAP Diversity Plus: hDFCGF Assay for Matrix Metallopeptidase 1 (MMP1) Biomarker Activity (AID 2283064); settings: primary human foreskin fibroblasts; actives raise or lower the signal
# Method in brief: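 Human foreskin fibroblasts exposed to chemical for 24 h; MMP1 detected by ELISA, with DMSO as baseline for bidirectional fitting.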
# [14] = read-out: Vascular cell adhesion molecule 1 (VCAM1), VCAM1 (gene 7412); assay: BSK_hDFCGF_VCAM1: BioMAP Diversity Plus: hDFCGF Assay for Vascular cell adhesion molecule 1 (VCAM1) Biomarker Activity (AID 2283065); settings: primary human foreskin fibroblasts; actives raise or lower the signal;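 for AC50: VCAM-1 protein level quantified by ELISA after 24 h chemical exposure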
# Method in brief: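 Human foreskin fibroblast primary cells, chemical exposure 24 h; VCAM-1 by ELISA; bidirectional fit, DMSO = negative control/baseline.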
# [15] = read-out: Plasminogen activator inhibitor-1 (PAI1), SERPINE1 (gene 5054); assay: BSK_hDFCGF_PAI1: BioMAP Diversity Plus: hDFCGF Assay for Plasminogen activator inhibitor-1 (PAI1) Biomarker Activity (AID 2283066); settings: primary human foreskin fibroblasts; actives raise or lower the signal
# Method in brief: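 Fibroblasts from human foreskin were treated with test chemical. After 24 h, PAI-1 was measured by ELISA. Activity was fitted in both directions relative to DMSO.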
# [16] = read-out: Intercellular Adhesion Molecule 1 (ICAM1), ICAM1 (gene 3383); assay: BSK_KF3CT_ICAM1: BioMAP Diversity Plus: KF3CT Assay for Intercellular Adhesion Molecule 1 (ICAM1) Biomarker Activity (AID 2283067); settings: primary human keratinocytes with fibroblasts; actives raise or lower the signal
# Method in brief: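 ICAM-1 levels are measured by ELISA 24 h after dosing a primary human co-culture of keratinocytes and foreskin fibroblasts. Activity in either direction is fitted relative to DMSO vehicle.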
# [17] = read-out: Interferon-gamma inducible Protein 10 (IP10), CXCL10 (gene 3627); assay: BSK_KF3CT_IP10: BioMAP Diversity Plus: KF3CT Assay for Interferon-gamma inducible Protein 10 (IP10) Biomarker Activity (AID 2283068); settings: primary human keratinocytes with fibroblasts; actives raise or lower the signal
# Method in brief: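 ELISA read-out of IP-10 after 24 h chemical dosing of human skin primary co-culture (keratinocytes, foreskin fibroblasts). Gain or loss of signal relative to DMSO, bidirectional curve fit.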
# [18] = BSK_KF3CT_SRB: Viability Assessment in the BioMAP Diversity Plus: KF3CT Assay (AID 2283069); settings: primary human keratinocytes with fibroblasts;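 note: read 24 h after compound addition; fitted for both signal gain and loss against DMSO baseline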
# Method in brief: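 Overt cytotoxicity is assessed as total protein by sulforhodamine B staining in parallel human skin co-cultures at 24 h after dosing. DMSO serves as negative control and baseline.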
# [19] = read-out: Interleukin-1 alpha (IL1a), IL1A (gene 3552); assay: BSK_KF3CT_IL1a: BioMAP Diversity Plus: KF3CT Assay for Interleukin-1 alpha (IL1a) Biomarker Activity (AID 2283070); settings: primary human keratinocytes with fibroblasts; actives raise or lower the signal
# Method in brief: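 Readout is IL-1a level by ELISA, compared bidirectionally with DMSO as baseline. Cells: human keratinocytes co-cultured with foreskin fibroblasts, harvested 24 h post-dose.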
smiles,measurement,setting,value
CN1C(=O)CC[C@H]1c1cccnc1,outcome,[1],inactive
same,outcome,[2],inactive
same,outcome,[3],inactive
same,outcome,[4],inactive
same,outcome,[5],inactive
same,outcome,[6],inactive
same,outcome,[7],inactive
same,outcome,[8],inactive
same,outcome,[9],inactive
same,outcome,[10],inactive
same,outcome,[11],inactive
same,outcome,[12],inactive
same,outcome,[13],inactive
same,outcome,[14],inactive
same,outcome,[15],inactive
same,outcome,[16],inactive
same,outcome,[17],inactive
same,outcome,[18],inactive
c1ccc2n[nH]nc2c1,outcome,[1],inactive
same,outcome,[2],inactive
same,outcome,[3],inactive
same,outcome,[4],inactive
same,outcome,[5],inactive
same,outcome,[6],inactive
same,outcome,[7],inactive
same,outcome,[8],inactive
same,outcome,[9],inactive
same,outcome,[10],inactive
same,outcome,[11],inactive
same,outcome,[12],inactive
same,outcome,[13],inactive
same,outcome,[14],inactive
same,outcome,[15],inactive
same,outcome,[16],inactive
same,outcome,[17],inactive
same,outcome,[18],inactive
CCCCCCCCCCCO,outcome,[1],inactive
same,outcome,[2],inactive
same,AC50,[3],36.8 µM (active)
same,outcome,[4],inactive
same,outcome,[5],inactive
same,AC50,[6],31.6 µM (active)
same,outcome,[7],inactive
same,AC50,[8],32.4 µM (active)
same,AC50,[9],20 µM (active)
same,AC50,[10],29.8 µM (active)
same,outcome,[11],inactive
same,AC50,[12],32.1 µM (active)
same,outcome,[13],inactive
same,outcome,[14],inactive
same,outcome,[15],inactive
same,outcome,[16],inactive
same,outcome,[17],inactive
same,outcome,[18],inactive
same,outcome,[19],inactive
Cc1c2ccccc2c(C)c2c1ccc1ccccc12,AC50,[1],20 µM (active)
same,outcome,[2],inactive
same,AC50,[3],6.29 µM (active)
same,outcome,[4],inactive
same,outcome,[5],inactive
same,AC50,[6],1.73 µM (active)
same,AC50,[7],5.45 µM (active)
same,outcome,[8],inactive
same,AC50,[9],7.26 µM (active)
same,AC50,[10],5.48 µM (active)
same,outcome,[11],inactive
same,outcome,[12],inactive
same,outcome,[13],inactive
same,AC50,[14],3.97 µM (active)
same,AC50,[15],10.1 µM (active)
same,outcome,[16],inactive
same,outcome,[17],inactive
same,outcome,[18],inactive
same,outcome,[19],inactive
O=C(O)c1ccccc1C(=O)OCc1ccccc1,outcome,[1],inactive
same,outcome,[2],inactive
same,outcome,[3],inactive
same,outcome,[4],inactive
same,outcome,[5],inactive
same,outcome,[6],inactive
same,outcome,[7],inactive
same,outcome,[8],inactive
same,outcome,[9],inactive
same,outcome,[10],inactive
same,outcome,[11],inactive
same,outcome,[12],inactive
same,outcome,[13],inactive
same,outcome,[14],inactive
same,outcome,[15],inactive
same,outcome,[16],inactive
same,outcome,[17],inactive
same,outcome,[18],inactive
O=c1ccc2ccccc2o1,outcome,[1],inactive
same,outcome,[2],inactive
same,outcome,[3],inactive
same,outcome,[4],inactive
same,outcome,[5],inactive
same,outcome,[6],inactive
same,outcome,[7],inactive
same,outcome,[8],inactive
same,AC50,[9],8.81 µM (active)
same,outcome,[10],inactive
same,outcome,[11],inactive
same,outcome,[12],inactive
same,outcome,[13],inactive
same,outcome,[14],inactive
same,outcome,[15],inactive
same,outcome,[16],inactive
same,outcome,[17],inactive
same,outcome,[18],inactive
